Data on 17 compounds can be found in ChEMBL document CHEMBL1961873, “Compounds: GSK PKIS; Assays: Nanosyn kinase panel” (2012).

In test [1] the target is T1, Muscle, skeletal receptor tyrosine-protein kinase (Homo sapiens) (UniProt O15146).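 Also: reported value is the mean percent inhibition of MuSK kinase.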
T1 sequence (whole entry): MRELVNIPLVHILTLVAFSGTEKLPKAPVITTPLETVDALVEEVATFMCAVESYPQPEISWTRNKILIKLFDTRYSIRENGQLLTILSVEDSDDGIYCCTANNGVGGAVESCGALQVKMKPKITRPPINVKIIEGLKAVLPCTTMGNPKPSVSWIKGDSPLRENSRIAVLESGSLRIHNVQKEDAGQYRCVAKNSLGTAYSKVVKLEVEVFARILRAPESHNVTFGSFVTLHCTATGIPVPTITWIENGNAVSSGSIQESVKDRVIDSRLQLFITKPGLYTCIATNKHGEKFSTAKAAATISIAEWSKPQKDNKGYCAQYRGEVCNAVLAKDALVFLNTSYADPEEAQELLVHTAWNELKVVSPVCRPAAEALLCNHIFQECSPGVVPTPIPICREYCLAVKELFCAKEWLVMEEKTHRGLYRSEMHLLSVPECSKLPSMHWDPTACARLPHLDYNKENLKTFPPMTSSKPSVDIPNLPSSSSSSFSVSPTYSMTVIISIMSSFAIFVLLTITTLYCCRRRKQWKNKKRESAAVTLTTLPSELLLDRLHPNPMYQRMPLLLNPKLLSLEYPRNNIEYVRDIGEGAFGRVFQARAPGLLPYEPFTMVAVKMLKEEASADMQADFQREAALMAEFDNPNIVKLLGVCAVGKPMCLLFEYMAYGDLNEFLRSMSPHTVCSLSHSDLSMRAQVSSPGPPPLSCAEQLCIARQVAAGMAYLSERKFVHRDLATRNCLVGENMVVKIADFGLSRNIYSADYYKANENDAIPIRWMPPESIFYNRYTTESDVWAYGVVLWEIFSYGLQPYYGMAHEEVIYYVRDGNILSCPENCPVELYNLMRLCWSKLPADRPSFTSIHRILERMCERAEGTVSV
The following applies: at 1 µM.

In test [2] the target is Platelet-derived growth factor receptor alpha (Homo sapiens) (UniProt P16234). The following applies: at 0.1 µM.
The target is the same in test [3]. The following applies: at 1 µM.
Test [4] has as its system Platelet-derived growth factor receptor alpha (Homo sapiens), P16234 [D842V]. The following applies: at 0.1 µM.
Test [5] shares this test system. The following applies: at 1 µM.
The test system of test [6] is Platelet-derived growth factor receptor alpha (Homo sapiens), P16234 [T674I]. The following applies: at 0.1 µM.
Test [7] has the same test system. The following applies: at 1 µM.
Test [8] relates to Platelet-derived growth factor receptor alpha (Homo sapiens), P16234 [V561D]. The following applies: at 0.1 µM.
Test [9] shares this test system. The following applies: at 1 µM.
The target in test [10] is Platelet-derived growth factor receptor beta (Homo sapiens) (UniProt P09619). The following applies: at 0.1 µM.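 Also: reported value is the mean percent inhibition of the kinase.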
Platelet-derived growth factor receptor beta (Homo sapiens), sequence (P09619 whole entry): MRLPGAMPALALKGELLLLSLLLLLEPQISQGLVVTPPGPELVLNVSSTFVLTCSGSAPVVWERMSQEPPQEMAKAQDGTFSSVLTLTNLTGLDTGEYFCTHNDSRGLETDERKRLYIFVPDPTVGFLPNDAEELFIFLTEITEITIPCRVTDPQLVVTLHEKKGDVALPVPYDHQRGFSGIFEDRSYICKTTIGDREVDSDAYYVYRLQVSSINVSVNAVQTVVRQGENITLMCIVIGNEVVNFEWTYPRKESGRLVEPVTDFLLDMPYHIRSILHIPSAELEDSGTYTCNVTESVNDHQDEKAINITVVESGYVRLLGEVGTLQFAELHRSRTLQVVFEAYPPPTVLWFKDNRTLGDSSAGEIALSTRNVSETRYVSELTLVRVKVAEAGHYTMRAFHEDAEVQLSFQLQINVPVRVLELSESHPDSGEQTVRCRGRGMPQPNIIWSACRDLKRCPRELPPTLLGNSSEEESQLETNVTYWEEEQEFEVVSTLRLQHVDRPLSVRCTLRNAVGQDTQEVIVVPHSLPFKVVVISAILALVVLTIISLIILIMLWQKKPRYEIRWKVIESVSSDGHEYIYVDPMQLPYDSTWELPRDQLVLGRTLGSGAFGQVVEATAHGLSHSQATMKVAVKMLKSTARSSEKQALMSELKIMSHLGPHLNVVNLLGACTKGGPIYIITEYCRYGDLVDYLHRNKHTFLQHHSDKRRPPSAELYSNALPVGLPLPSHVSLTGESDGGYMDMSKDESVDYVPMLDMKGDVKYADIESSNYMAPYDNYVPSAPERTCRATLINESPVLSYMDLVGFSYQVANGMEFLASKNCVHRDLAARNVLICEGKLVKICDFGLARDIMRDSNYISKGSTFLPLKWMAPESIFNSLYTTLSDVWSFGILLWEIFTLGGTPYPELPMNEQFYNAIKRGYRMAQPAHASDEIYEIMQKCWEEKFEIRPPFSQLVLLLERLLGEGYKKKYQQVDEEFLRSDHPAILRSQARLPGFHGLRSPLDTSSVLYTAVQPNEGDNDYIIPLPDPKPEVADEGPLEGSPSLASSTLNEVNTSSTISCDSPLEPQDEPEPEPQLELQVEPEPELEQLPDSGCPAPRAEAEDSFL

Platelet-derived growth factor receptor alpha (Homo sapiens), P16234 [V561D], sequence (P16234 whole entry V561D): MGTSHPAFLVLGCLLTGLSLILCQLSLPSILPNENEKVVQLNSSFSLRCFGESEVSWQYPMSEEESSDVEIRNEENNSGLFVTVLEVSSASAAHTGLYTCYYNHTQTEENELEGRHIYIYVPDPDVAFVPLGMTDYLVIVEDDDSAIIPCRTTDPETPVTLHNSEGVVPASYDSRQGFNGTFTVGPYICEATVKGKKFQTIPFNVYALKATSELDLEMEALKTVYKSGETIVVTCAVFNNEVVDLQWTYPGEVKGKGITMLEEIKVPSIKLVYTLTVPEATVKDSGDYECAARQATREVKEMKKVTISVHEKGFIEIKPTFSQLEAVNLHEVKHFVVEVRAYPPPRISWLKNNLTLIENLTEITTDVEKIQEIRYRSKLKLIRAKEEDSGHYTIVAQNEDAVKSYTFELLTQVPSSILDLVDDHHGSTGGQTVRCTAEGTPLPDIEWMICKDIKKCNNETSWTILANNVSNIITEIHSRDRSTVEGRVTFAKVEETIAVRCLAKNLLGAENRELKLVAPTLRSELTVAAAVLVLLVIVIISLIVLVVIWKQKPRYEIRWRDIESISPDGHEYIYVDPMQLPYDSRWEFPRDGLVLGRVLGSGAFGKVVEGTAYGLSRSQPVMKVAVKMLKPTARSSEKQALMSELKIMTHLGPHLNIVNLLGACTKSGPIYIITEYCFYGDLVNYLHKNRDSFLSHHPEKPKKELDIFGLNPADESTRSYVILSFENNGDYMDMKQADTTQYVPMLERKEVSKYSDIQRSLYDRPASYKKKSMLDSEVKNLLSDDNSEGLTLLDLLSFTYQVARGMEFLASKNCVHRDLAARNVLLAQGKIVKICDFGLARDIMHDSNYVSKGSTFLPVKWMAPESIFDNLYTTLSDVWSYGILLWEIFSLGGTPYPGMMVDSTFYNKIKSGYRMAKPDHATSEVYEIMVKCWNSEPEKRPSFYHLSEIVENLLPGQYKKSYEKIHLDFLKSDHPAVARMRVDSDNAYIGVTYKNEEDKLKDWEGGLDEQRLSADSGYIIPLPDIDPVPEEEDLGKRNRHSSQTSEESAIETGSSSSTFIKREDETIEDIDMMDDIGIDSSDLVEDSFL
Platelet-derived growth factor receptor alpha (Homo sapiens), P16234 [T674I], sequence (P16234 whole entry T674I): as the sequence (P16234 whole entry V561D) above, with D561V, T674I counted along it
Platelet-derived growth factor receptor alpha (Homo sapiens), sequence (P16234 whole entry): as the sequence (P16234 whole entry V561D) above, with D561V counted along it
Platelet-derived growth factor receptor alpha (Homo sapiens), P16234 [D842V], sequence (P16234 whole entry D842V): as the sequence (P16234 whole entry V561D) above, with D561V, D842V counted along it

`COc1cccc(-n2cnc3c(N/N=C/c4ccncc4)ncnc32)c1`: the inhibition was 17.1% in [1]; 17.9% in [2]; 53.6% in test [3]; 4.61% in test [4]; 45.6% in test [5]; 2.14% in test [6]. In addition, the inhibition amounted to 18.3% in test [7], 10.3% in test [8], 51% in test [9] and 13.2% in test [10].
With `O=C(NCC1CC1)c1ccc(-c2cccc(C(=O)NC3CC3)c2)cc1`, the inhibition is 7.49% in [1]; 8.93% in test [2]; 6.92% in test [3]; -0.01% in [4]; -0.59% in test [5]; 4.42% in test [6]. In addition, the inhibition was 0.5% in test [7], -0.78% in test [8], 2.85% in test [9] and 9.04% in [10].
Consider `Cc1nnc(-c2ccc(C)c(-c3ccc(C(=O)NCc4ccc(Cl)cc4)cc3)c2)o1`, for which the inhibition in test [1] came out at 0.1%; in test [2], 4.51%; in test [3] it was 8.84%; in test [4] it was 3.25%; in test [5] it was 2.53%; in test [6] it was 6.19%. Moreover, the inhibition in [7] is 6%; in test [8] it was 1.34%; in test [9], 2%; in test [10], 1.36%.
As to `CCc1ccc(Oc2nccc(-c3c(-c4ccc(F)cc4)ncn3C3CCNCC3)n2)cc1`, the inhibition is 6.47% in test [1]; 2.2% in test [2]; 10.4% in test [3]; 1.14% in test [4]; 3.96% in [5]; 4.41% in test [6]. Moreover, the inhibition came to 8.8% in test [7], 2.14% in test [8], 4.49% in [9] and 1.82% in [10].
Turning to `O=C1Nc2ccccc2/C1=C/Nc1ccc(-n2cncn2)cc1`, the inhibition worked out at 30.9% in test [1]; 10.5% in test [2]; 45.5% in test [3]; 4.56% in test [4]; 24.2% in [5]; 13.1% in test [6]. Moreover, the inhibition in test [7] was 67.2%; in test [8], 10.8%; in [9] it was 44.8%; in [10], 7.25%.
Regarding `COc1cc(Nc2ncc3c(C)nc(-c4cccc(C(F)(F)F)c4)n3n2)cc(OC)c1OC`, the inhibition in test [1] is 19%; in [2] it was 13%; in test [3] it was 25.8%; in test [4] it was 2.68%; in [5], 13.1%; in test [6], 7.3%. Moreover, the inhibition was 8.12% in test [7], 5.66% in test [8], 14.6% in test [9] and 10.3% in [10].
Take `CN(c1ccc(NC(=O)Nc2c(Cl)cccc2Cl)cc1)c1ccnc(Nc2cccc(CS(C)(=O)=O)c2)n1`: the inhibition in test [1] came out at 89.9%; in test [2], 69.3%; in test [3], 86.6%; in [4] it was 6.78%; in [5], 28.6%; in [6] it was 72.1%. Further, the inhibition in test [7] was 97.5%; in test [8], 78.7%; in [9], 91.2%; in test [10] it was 52.4%.
In the case of `COc1ccc(-c2ccc3c(NC(=O)C4CC4)n[nH]c3n2)cc1`, the inhibition in [1] stood at 3.83%; in [2], 3.05%; in [3] it was 12.2%; in test [4], 1.56%; in [5] it was 5.35%; in test [6] it was 3.4%. The inhibition turned out to be 7.13% in [7], 4.3% in [8], 9.71% in [9] and 1.45% in test [10].
Take `FC(F)(F)c1cccc(Nc2nccc(-c3cnn4nc(-c5ccccc5)ccc34)n2)c1`: the inhibition was 0.42% in [1]; 7.91% in test [2]; 42.6% in test [3]; 4.44% in test [4]; 33.6% in [5]; 3.36% in test [6]. Also, the inhibition in [7] is 9.98%; in test [8], 6.8%; in test [9], 39.2%; in [10], 7.48%.
Turning to `CCN(CC)Cc1ccc(Nc2nccc(-c3cnn4ncccc34)n2)cc1`, the inhibition came to 30.5% in test [1]; 17.5% in [2]; 55.5% in test [3]; 10.1% in test [4]; 51.1% in [5]; 6.93% in [6]. Moreover, the inhibition in test [7] was found to be 34.9%; in test [8] it was 18%; in [9] it was 64.2%; in test [10], 29.1%.
Take `NC(=O)c1ccc(Oc2nccc(-c3c(-c4ccc(F)cc4)ncn3C3CCNCC3)n2)cc1`: the inhibition in test [1] stood at 9.48%; in test [2], 5.32%; in test [3], 10.6%; in test [4], 2.12%; in test [5] it was 4.3%; in test [6], 2.24%. Further, the inhibition in test [7] was 6.2%; in test [8] it was 5.07%; in [9] it was 7.97%; in test [10], 4.31%.
In the case of `NC(=O)c1cc(-c2ccncc2)cc(-c2ccccc2)c1N`, the inhibition in test [1] was determined as 3.55%; in [2] it was 9.17%; in [3] it was 36.2%; in [4], 3.01%; in test [5], 11.3%; in test [6], 5.87%. Also, the inhibition turned out to be 11.6% in test [7], 5.79% in [8], 37.8% in [9] and 9.7% in test [10].
For the compound `CCc1nccc2c1nc(-c1nonc1N)n2CC`, the inhibition in [1] was 0.59%; in test [2], 5.23%; in [3], 11.5%; in [4] it was 2.48%; in test [5], 9.06%; in test [6], 2.57%. For the same compound, the inhibition in test [7] was 0.49%; in [8], 0.72%; in [9] it was 6.72%; in [10], 2.42%.
`COc1cc(Nc2ncc3c(C)nc(-c4cccc(Oc5ccccc5)c4)n3n2)cc(OC)c1OC`: the inhibition in test [1] came out at 4.06%; in [2], 3.72%; in test [3], 10.5%; in test [4] it was 2.21%; in [5] it was 5.9%; in test [6], 1.26%. The inhibition worked out at 1.96% in [7], 1.43% in test [8], 9.34% in [9] and 0.58% in test [10].
As to `O=C(Nc1n[nH]c2nc(-c3ccc(O)cc3)c(Br)cc12)C1CC1`, the inhibition was 14% in test [1]; 25.9% in test [2]; 67.1% in test [3]; 12.8% in test [4]; 55.5% in test [5]; 7.49% in [6]. In addition, the inhibition is 24.4% in test [7], 19.7% in [8], 64.6% in test [9] and 12% in test [10].
As for `Fc1ccc(-c2ncn(C3CCNCC3)c2-c2ccnc(Oc3ccc(Oc4ccccc4)cc3)n2)cc1`, the inhibition in test [1] was found to be 8.37%; in test [2] it was 3.69%; in [3] it was 9.58%; in test [4] it was 0.69%; in test [5], 1.95%; in [6], 2.85%. Further, the inhibition was found to be 6.65% in test [7], 2.74% in test [8], 3.75% in [9] and 2.57% in [10].
With `C[C@@H](Oc1cc(-n2cnc3ccc(OCC4CCN(C)CC4)cc32)sc1C(N)=O)c1ccccc1Cl`, the inhibition in test [1] came to 88.3%; in test [2], 26.5%; in test [3], 75.7%; in [4], 10.9%; in [5], 54.2%; in test [6] it was 12.7%. Moreover, the inhibition in test [7] was determined as 62.1%; in [8], 14.7%; in [9] it was 64.7%; in [10] it was 39.8%.

The inhibition is the relative decrease from the control value, in per cent.
